{"source": "the supplement of paper PMC11577813", "about": "“Eurasian spruce bark beetle detects lanierone using a highly expressed specialist odorant receptor, present in several functional sensillum types” (BMC Biology, 2024)", "system": "lanierone-responsive B-neuron OSN class (ItypOR36)", "assay": "net action potential response of lanierone B-neuron (blank-subtracted) (spikes/s (Hz)); higher = stronger excitation", "settings": "10 µg on filter paper, neuron: B neuron (small spike amplitude)", "protocol": "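Single sensillum recordings from antennal olfactory sensilla of live adult Ips typographus. Each compound was 10 µg in paraffin oil, delivered as a 0.5 s puff. Net response = spikes in the first 0.5 s of response minus the 0.5 s pre-stimulus count, doubled to give Hz, with blank response subtracted. Values are for the small-spike lanierone-responsive B-neuron (putatively expressing ItypOR36), recorded in sensilla co-housing the A-neuron class; N = 1-4, averaged.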", "key": {"[1]": {"settings": "co-localized A-neuron class: (4S)-cis-verbenol"}, "[2]": {"settings": "co-localized A-neuron class: (5S,7S)-trans-conophthorin"}, "[3]": {"settings": "co-localized A-neuron class: (+)-isopinocamphone"}, "[4]": {"settings": "co-localized A-neuron class: (+)-trans-4-thujanol"}, "[5]": {"settings": "co-localized A-neuron class: ipsdienol"}, "[6]": {"settings": "co-localized A-neuron class: myrcene"}, "[7]": {"settings": "co-localized A-neuron class: p-cymene"}}, "note": "± gives the standard deviation of the averaged measurements.", "data": [{"smiles": "Cc1ccccc1", "note": "[Toluene]", "values": [{"measurement": "net action potential response", "setting": "[1]", "value": "2 ± 4"}, {"measurement": "net action potential response", "setting": "[2]", "value": "-1 ± 5"}, {"measurement": "net action potential response", "setting": "[3]", "value": -4}, {"measurement": "net action potential response", "setting": "[4]", "value": "1 ± 1.1"}, {"measurement": "net action potential response", "setting": "[5]", "value": "-2 ± 3.5"}, {"measurement": "net action potential response", "setting": "[6]", "value": 0}, {"measurement": "net action potential response", "setting": "[7]", "value": 0}]}, {"smiles": "O=Cc1ccccc1", "note": "[Benzaldehyde]", "values": [{"measurement": "net action potential response", "setting": "[1]", "value": "0 ± 3.5"}, {"measurement": "net action potential response", "setting": "[2]", "value": "0.667 ± 1.1"}, {"measurement": "net action potential response", "setting": "[3]", "value": "-2.67 ± 3.1"}, {"measurement": "net action potential response", "setting": "[4]", "value": "-2.5 ± 10"}, {"measurement": "net action potential response", "setting": "[5]", "value": "2 ± 7.2"}, {"measurement": "net action potential response", "setting": "[6]", "value": -6}, {"measurement": "net action potential response", "setting": "[7]", "value": 0}]}, {"smiles": "C=CCc1ccc(OC)cc1", "note": "[Estragole]", "values": [{"measurement": "net action potential response", "setting": "[1]", "value": "1.33 ± 7.6"}, {"measurement": "net action potential response", "setting": "[2]", "value": "0 ± 7.8"}, {"measurement": "net action potential response", "setting": "[3]", "value": "0 ± 2"}, {"measurement": "net action potential response", "setting": "[4]", "value": "0 ± 4.3"}, {"measurement": "net action potential response", "setting": "[5]", "value": "4 ± 5.3"}, {"measurement": "net action potential response", "setting": "[6]", "value": -8}, {"measurement": "net action potential response", "setting": "[7]", "value": "-2.67 ± 1.1"}]}]}
